From PubChem
KKLEB cytotox – cytotoxicity in KKLEB CF airway cells, primary screen, cytotoxicity control for CF NF-kB inhibitor project, cell-based, uHTS, fluorescence assay plates; KKLEB CF airway cells viability, ATPlite luminescence, overnight; hits give low values; cells stimulated with P. aeruginosa culture filtrate; activity change (cytotoxicity), % at 5 µM; actives 0.36% (n = 360,000); AID 602141, 2011;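 active = corrected activity change at or below -50% at 5 µM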
EWS-Fli inh – EWS/Fli-driven NR0B1 reporter inhibitors, primary screen, A673 cells, NR0B1 luciferase, luminescence, MLPCN library | viability-normalised | inhibition, % at 12.6 µM | actives 0.67% (n = 350,000) | AID 651661, 2012;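 active = mean inhibition of at least 50% after viability correction, with every replicate also passing that limit; inconclusive = mean reaches 50% but only one of two replicates passes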;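 note: firefly luciferase signal divided by Alamar Blue viability fluorescence both relative to DMSO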
PAX8 reporter – inhibitors of PAX8-driven TPO luciferase reporter, primary screen, RMG-I cells, single concentration | SteadyGlo, 24 h | actives 1.2% (n = 360,000) | inhibition, % at 12.6 µM | AID 652154, 2013;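 active = mean replicate inhibition at least 60% with every replicate also reaching 60%; inconclusive = only one of the two criteria is met; inactive = mean below 60% and not all replicates reaching 60%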;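 note: luciferase light reporting Pax8 driven TPO promoter activity; plate controls were median of neutral control wells for no effect and mitoxantrone controls for full effect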
CF NFkB block – inhibitors of PAF-induced NF-kB signaling, primary screen, cell-based, GFP fluorescence, uHTS | actives 0.86% (n = 360,000) | KKLEB NF-kB-GFP reporter, GFP fluorescence overnight | inhibition, % at 5 µM;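 active = at least 50% inhibition at 5 µM, scaled per plate between neutral and stimulator controls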;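 note: PAF is a Pseudomonas aeruginosa culture filtrate used as stimulus; plate controls were PAF-stimulated DMSO wells for no effect and unstimulated DMSO wells for full effect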
HIF-2a inh – HIF-2a reporter inhibitors, primary screen, luminescence, 786-0 RCC cells; 786-0 RCC cells HIF-2a reporter, luciferase luminescence, overnight; inhibition, % at 18.8 µM; actives 0.72% (n = 360,000);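 active = inhibition of the luminescence signal of 40% or more relative to plate controls, in a single-dose primary screen at 18.75 µM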
Mdm2-MdmX confirm – retested Mdm2-MdmX interaction blockers, confirmation, cell-based, luminescence, single concentration, set 2; shares compounds with HIF-2a inh; SaOS-2 split-luciferase Mdm2/MdmX complementation; inhibition, % at 8 µM; actives 99% (n = 740);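 active = mean inhibition of the luminescence signal across two replicates at or above 26 percent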
HIF-2a inh conf – HIF-2a reporter inhibitor retest, confirmation, luminescence, 786-0 RCC cells; shares compounds with HIF-2a inh; HIF-2a luciferase reporter luminescence, overnight; inhibition, % at 18.8 µM; actives 56% (n = 1,800); AID 651580, 2012;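 active = mean inhibition across four replicates of at least 40 percent at the single tested concentration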
HIF-1a cs – HIF-1a luciferase reporter signal reduction – MiaPaCa-2 cells, single concentration, counter-screen for HIF-2a inhibitor project, confirmation; actives 72% (n = 1,800); inhibition, % at 18.8 µM; shares compounds with HIF-2a inh; AID 651589, 2012; MiaPaCa-2 HIF-1a luciferase reporter, desferoxamine, overnight;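 active = mean inhibition of the reporter signal across four replicates at the single tested dose of 50% or more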
Active calls of the source: *; ? = inconclusive; / = no result given. A selection: hits, their analogues and other compounds. The true share with any hit is near 2.1%.

SMILES	KKLEB cytotox	EWS-Fli inh	PAX8 reporter	CF NFkB block	HIF-2a inh	Mdm2-MdmX confirm	HIF-2a inh conf	HIF-1a cs
CCC(=O)N1[C@H](CO)[C@@H](c2ccc(-c3ccc(C#N)cc3)cc2)C12CN(C(C)=O)C2	/	-0.8	-2.6	/	/	/	/	/
C[C@@H]1CCCCO[C@@H](CN(C)C(=O)C2CCCCC2)[C@@H](C)CN([C@@H](C)CO)C(=O)c2cc(NS(C)(=O)=O)ccc2O1	/	-2.4	-25.7	/	/	/	/	/
C[C@H](CO)N1C[C@H](C)[C@H](CN(C)C(=O)c2ccccc2)Oc2ncc(Br)cc2C1=O	/	-1.9	-12.2	/	/	/	/	/
O=C1c2cccc3c([N+](=O)[O-])ccc(c23)C(=O)N1c1ccc(Cl)cn1	-11.3	/	/	9.4	30.9	103.0*	/	/
COc1ccc(Oc2ccc(/C=C/C(=O)c3ccc(O)cc3)cc2[N+](=O)[O-])cc1	-19.9	74.6*	57.1	35.0	91.0*	/	37.4	104.2*
C[C@@H]1CCCCO[C@@H](CN(C)C(=O)C2CCCCC2)[C@@H](C)CN([C@H](C)CO)C(=O)c2cc(NS(=O)(=O)c3ccc(Cl)cc3)ccc2O1	/	-5.4	-9.6	/	/	/	/	/
Cc1ccccc1Oc1ccc(NC(=O)C2CC=CCC2C(=O)O)cc1 (stereo not given)	-1.0	-7.0	9.8	-5.0	13.5	/	/	/
COCCN(Cc1ccco1)C(=O)Cn1ncc2c(=O)oc3ccccc3c21	6.8	-1.9	10.4	-11.8	45.2*	/	-4.5	17.6
COC(=O)[C@@]1(Cc2ccc(OC)cc2)[C@@H]2C(=CC(=O)[C@H]2CC(=O)C(=O)N2CCCC2)CN1C(=O)c1ccccc1	-4.8	/	/	28.0	77.2*	/	69.3*	84.5*
O=C(NC1CCCCC1)N1CC(=O)N2[C@H](CO)[C@@H](c3ccc(-c4ccccc4)cc3)[C@H]2C1	/	-9.9	-2.1	/	/	/	/	/
CCc1ccc(OCC(=O)NC(NC(=S)Nc2ccccc2)C(Cl)(Cl)Cl)cc1 (stereo not given)	-11.9	/	21.2	1.9	22.8	/	/	/
Cc1ccc(S(=O)(=O)Nc2ccc3c(c2)C(=O)N([C@@H](C)CO)C[C@H](C)[C@@H](CN(C)S(=O)(=O)c2ccc(Cl)cc2)O3)cc1	/	-2.6	-1.9	/	/	/	/	/
C[C@H](CO)N1C[C@H](C)[C@@H](CN(C)Cc2cccc(C(=O)O)c2)Oc2ncc(-c3ccccc3F)cc2C1=O	/	-11.0	/	/	/	/	/	/
CCOC(=O)c1c(C)nn(-c2ccc(NC(=O)c3c(C)noc3C)cc2)c1C	-5.4	11.8	19.6	19.9	65.5*	/	80.3*	39.9
O=C(CCS(=O)(=O)c1ccccc1)Nc1nnc(C(F)(F)F)s1	-22.6	-70.3	58.6	10.2	-18.8	/	/	/
Cc1cc(C)n(CCC(=O)N/N=C/c2c(O)ccc3ccccc23)n1	0.5	10.1	47.4	-7.0	22.3	88.5*	/	/
O=C(O)CSCC(=O)Nc1ccc(C2CCCCC2)cc1	3.2	/	/	2.5	81.2*	/	95.1*	93.5*
O=C1C=CC(=O)N1c1ccc2c(c1)C(NC(=O)C(F)(F)F)c1ccccc1-2 (stereo not given)	-9.4	14.7	27.7	39.6	45.5*	/	10.5	16.5
CCN1CCN(c2ccc(NC(=O)c3ccc([N+](=O)[O-])o3)cc2Cl)CC1	-43.5	32.9	83.3*	89.2*	63.7*	/	49.0*	57.8*
Cc1cccc(Nc2nc(N)nc(CCl)n2)c1C	-84.9*	?	124.6*	100.1*	-13.7	103.2*	/	/
COc1ccc([C@H]2C[C@H](O)[C@@H](n3cc(-c4ccc(F)cc4)nn3)CN2Cc2cccs2)cc1	-27.0	56.4*	?	39.0	77.0*	/	30.3	104.2*
O=C(CCCOc1ccc(Cl)cc1Cl)NCCc1ccccn1	-4.3	45.5	-4.3	3.2	58.9*	/	57.3*	79.7*
CCN1CCN(c2nc(Nc3ccc(NC(C)=O)cc3)nc(Nc3ccc(NC(C)=O)cc3)n2)CC1	0.0	2.2	5.3	-2.4	67.7*	/	-5.4	9.3
Cc1cc(C)c(C#N)c(SCc2nnc(-c3ccccc3)o2)n1	-17.8	78.5*	17.5	7.7	66.6*	/	75.8*	82.0*
C[C@@H](NC(=O)[C@H]1[C@H](CO)[C@H]2Cn3c(ccc(-c4cccnc4)c3=O)[C@@H]1N2C)c1ccccc1	/	-0.9	-18.3	/	/	/	/	/
SMILES	KKLEB cytotox	EWS-Fli inh	PAX8 reporter	CF NFkB block	HIF-2a inh	Mdm2-MdmX confirm	HIF-2a inh conf	HIF-1a cs
CN(C)CC#Cc1cccc(-c2nc(C(=O)N[C@@H]3CCN(Cc4ccccc4)C3)cc3c2[C@H](CCO)N(S(=O)C(C)(C)C)C3)c1 (stereo not given in full)	/	5.5	2.7	/	/	/	/	/
COc1cc(-c2cc(NC=O)c3ncc(-c4ccccc4)n3c2)cc(OC)c1OC	-14.3	12.2	14.5	3.2	-65.7	/	/	/
Oc1ccc2ccccc2c1/C=N/Nc1nnc(-c2ncc[nH]2)c2ccccc12	-5.5	/	/	7.4	-31.6	91.7*	/	/
C[C@H](CO)N1C[C@H](C)[C@@H](CN(C)Cc2ccc(-c3ccccc3)cc2)Oc2ccc(NC(=O)CCCCCC(=O)Nc3ccccc3N)cc2CC1=O	/	-11.3	1.4	/	/	/	/	/
COc1ccc(-c2cc(=O)oc3c(C)c(OC(C)C(C)=O)ccc23)cc1 (stereo not given)	-8.5	4.7	-1.4	18.9	25.8	/	/	/
COCC(=O)NC[C@@H]1[C@H](c2ccccc2)[C@@H](CO)N1C(=O)c1ccccc1	/	-2.2	5.0	/	/	/	/	/
CO[C@@H]1CN(C)C(=O)c2ccc(NC(=O)C3CC3)cc2OC[C@@H](C)N(C(=O)CN(C)C)C[C@H]1C	/	-3.2	-4.0	/	/	/	/	/
CN1CCC(NCCC(c2ccc(F)cc2)c2ccc(Cl)cc2)CC1 (stereo not given)	-4.2	55.1*	?	7.5	1.9	103.5*	/	/
N#C/C(=C\c1cccc([N+](=O)[O-])c1)C(=O)NCc1ccc(Cl)cc1	0.2	0.2	7.2	4.7	65.7*	/	59.8*	105.6*
CC(=O)Nc1cccc(-c2ccnc3c2CC(C)(C(=O)NCc2cccc(Cl)c2)O3)c1 (stereo not given)	14.2	19.7	11.7	-27.4	16.2	/	/	/
CCS(=O)(=O)c1ncc(Cl)c(C(=O)Nc2ccc(S(=O)(=O)N3CCCC(C)C3)cc2)n1 (stereo not given)	-108.9*	/	102.0*	96.6*	88.5*	103.2*	98.5*	105.9*
c1coc(-c2ccc3nncn3c2)c1	15.3	3.4	-13.3	-10.4	7.6	/	/	/
COCC(=O)N(C)C[C@H]1Oc2ncc(C#CC3(O)CCCC3)cc2C(=O)N([C@H](C)CO)C[C@H]1C	/	-2.6	/	/	/	/	/	/
Cc1ccccc1N(C(=O)c1snc(C(N)=O)c1N)C(C(=O)NC1CCCCC1)c1ccc(O)cc1 (stereo not given)	0.8	30.2	35.6	-6.9	41.9*	/	35.5	85.6*
CC(C)NC[C@H]1[C@@H](c2ccc(C3=CCCC3)cc2)[C@@H](CO)N1C(=O)CC1CC1	/	4.2	/	/	/	/	/	/
COc1ccc(C2=Nn3c(nnc3-c3ccccc3OC)SC2)cc1OC	-31.5	/	/	53.1*	43.1*	/	18.4	11.0
